Data published in the antibiotic and cytotoxicity screens of Wong et al. (2023).
Out of some 39,000 compounds screened, about 3,300 (8.5%) were called active. The sample as a whole holds a higher share of actives than the screen did.

Each compound was assayed on HepG2 (assay: cytotoxicity call (relative viability < 0.9)). Conditions: 10 µM.

SMILES	cytotoxicity call
CC(C)NC(=O)Nc1ccc2c(c1)C(=O)N([C@@H](C)CO)C[C@@H](C)[C@H](CN(C)Cc1ccc(C(=O)O)cc1)O2	inactive
C[C@@H]1CCCCO[C@H](CN(C)CC2CCCCC2)[C@H](C)CN([C@H](C)CO)C(=O)c2cc(NC(=O)NC3CCCCC3)ccc2O1	active
Cc1ccc(S(=O)(=O)N(C)C[C@@H]2Oc3c(NC(=O)c4cc(C)nn4C)cccc3C(=O)N([C@@H](C)CO)C[C@@H]2C)cc1	inactive
COc1cccc(NC(=O)N(C)C[C@H]2Oc3ncc(Br)cc3C(=O)N([C@H](C)CO)C[C@H]2C)c1	inactive
C[C@@H]1CN([C@H](C)CO)C(=O)c2cc(Br)cnc2O[C@H]1CN(C)C(=O)Nc1ccc(F)cc1	inactive
COc1ccc(S(=O)(=O)N(C)C[C@H]2Oc3ccc(NS(C)(=O)=O)cc3CC(=O)N([C@@H](C)CO)C[C@@H]2C)cc1	inactive
CO[C@@H]1CN(C)C(=O)c2cc(NC(=O)c3cc(C)on3)ccc2OC[C@@H](C)N(C(=O)C2CCC2)C[C@H]1C	inactive
C[C@H]1CN([C@@H](C)CO)C(=O)c2cc(NC(=O)Cn3cnnn3)ccc2O[C@H]1CN(C)S(C)(=O)=O	inactive
COCC(=O)N1C[C@@H](C)[C@@H](OC)CN(C)C(=O)c2ccc(NC(=O)c3cc(C)on3)cc2OC[C@@H]1C	inactive
COCC#Cc1cnc2c(c1)C(=O)N([C@@H](C)CO)C[C@@H](C)[C@H](CN(C)C(=O)CCN1CCCCC1)O2	inactive
C[C@@H]1CN([C@@H](C)CO)C(=O)c2cc(C3=CCCC3)cnc2O[C@H]1CN(C)S(=O)(=O)c1cn(C)cn1	inactive
CN(C)CC(=O)N1[C@H](CO)[C@@H](c2ccc(C3=CCCC3)cc2)C12CN(S(=O)(=O)Cc1ccccc1)C2	inactive
C[C@@H]1CN([C@@H](C)CO)C(=O)c2cc(NC(=O)Nc3ccccc3)ccc2O[C@@H](C)CCCCO[C@@H]1CN(C)C(=O)NC1CCCCC1	inactive
Cc1noc(C)c1S(=O)(=O)N(C)C[C@@H]1OCCCC[C@H](C)Oc2ccc(NC(=O)Nc3ccc(C(F)(F)F)cc3)cc2C(=O)N([C@H](C)CO)C[C@H]1C	inactive
C[C@H]1CN([C@@H](C)CO)C(=O)c2cc(C#CC3(O)CCCC3)cnc2O[C@@H]1CN(C)C(=O)Cc1ccccc1	inactive
NNC(=O)c1ccc2c(=O)[nH][nH]c(=O)c2c1	inactive
C[C@H]1CN([C@@H](C)CO)S(=O)(=O)c2ccc(C#Cc3ccccc3F)cc2O[C@@H]1CN(C)C(=O)c1ccc2c(c1)OCO2	inactive
COc1ccc2c3c([nH]c2c1)[C@H](CO)N(Cc1ccc(cc1)Cl)C[C@]13CN(CCc2ccccc2)C1	active
O=C(C[C@H]1CC[C@H]2[C@@H](COC[C@@H](O)CN2C(=O)Nc2cccc(Cl)c2)O1)NCc1ccccc1F	inactive
COc1c2ccoc2nc2c(OC)c(OCC(O)C(C)(C)O)ccc12 (centres undefined)	active
CN(C)CCNC(=O)[C@H]1Cn2ccnc2C2(CCN(Cc3nccs3)CC2)O1	inactive
C[C@@H]1CN([C@H](C)CO)C(=O)Cc2cc(NS(=O)(=O)c3ccccc3)ccc2O[C@@H]1CN(C)Cc1ccc(Oc2ccccc2)cc1	active

SMILES	cytotoxicity call
C[C@H]1CCCCO[C@@H](CN(C)C(=O)Nc2ccc(C(F)(F)F)cc2)[C@@H](C)CN([C@@H](C)CO)C(=O)c2cc(NS(=O)(=O)c3ccccc3)ccc2O1	active
COc1ccc2c3c([nH]c2c1)[C@@H](CO)N(Cc1ccc(cc1)Cl)C[C@]13CCN(CCc2ccccc2)CC1	active
CNCc1cnc(NC)nc1	inactive
C[C@H](CO)N1C[C@H](C)[C@@H](CN(C)Cc2ccc(Cl)c(Cl)c2)Oc2ccc(NC(=O)Nc3ccc4c(c3)OCO4)cc2CC1=O	inactive
COc1ccc(NC(=O)N(C)C[C@H]2OCCCC[C@@H](C)Oc3ccc(NS(=O)(=O)c4c(C)noc4C)cc3C(=O)N([C@@H](C)CO)C[C@H]2C)cc1	inactive
COc1ccc(CN(C)C[C@H]2OCCCC[C@H](C)Oc3ccc(NS(=O)(=O)c4ccc(OC)cc4)cc3C(=O)N([C@H](C)CO)C[C@H]2C)cc1	inactive
NCc1ccc(-c2nc3ccccc3o2)cc1	inactive
O=C(C[C@@H]1CC[C@@H]2[C@H](COC[C@@H](O)CN2S(=O)(=O)c2ccc(Cl)cc2)O1)N[C@@H]1CCN(Cc2ccccc2)C1	inactive
Cc1ccc(S(=O)(=O)N(C)C[C@H]2Oc3ccc(NS(C)(=O)=O)cc3C(=O)N([C@H](C)CO)C[C@@H]2C)cc1	inactive
COc1ccccc1C(=O)Nc1ccc2c(c1)C(=O)N(C)[C@@H]1CC[C@@H](CC(=O)NCc3ccc(Cl)c(Cl)c3)O[C@@H]1CO2	active
C[C@H](CO)N1C[C@H](C)[C@H](CN(C)C(=O)NC2CCCCC2)Oc2c(NC(=O)C3CC3)cccc2C1=O	inactive
O=C(C[C@@H]1C[C@H]2c3cc(NC(=O)C4CCOCC4)ccc3O[C@H]2[C@@H](CO)O1)NCCN1CCCCC1	inactive
C[C@H](CO)N1C[C@H](C)[C@@H](CN(C)C(=O)Nc2ccc(F)cc2)Oc2c(NC(=O)Nc3cccc4ccccc34)cccc2C1=O	inactive
C[C@H](CO)N1C[C@H](C)[C@H](CN(C)S(=O)(=O)c2ccc(F)cc2)Oc2c(NS(=O)(=O)c3ccccc3)cccc2C1=O	inactive
CC(C)NC(=O)Nc1ccc2c(c1)CC(=O)N([C@H](C)CO)C[C@H](C)[C@H](CN(C)C(=O)NC1CCCCC1)O2	inactive
C[C@@H]1CN([C@@H](C)CO)C(=O)c2cccc(NC(=O)C3CCOCC3)c2O[C@@H]1CN(C)S(=O)(=O)c1ccccc1	inactive
C[C@H]1CN([C@@H](C)CO)C(=O)c2cc(NC(=O)Nc3ccc(C(F)(F)F)cc3)ccc2O[C@H]1CN(C)C(=O)Nc1ccc(C(F)(F)F)cc1	inactive
Cn1c(=O)c(C(=O)NCCO)c(O)c2ccccc21	inactive
Cc1oc(C(C)(C)C)cc1C(=O)Nc1ccc(C(C)C)cc1	inactive
C[C@H](CO)N1C[C@H](C)[C@H](CN(C)Cc2ccc(Oc3ccccc3)cc2)Oc2c(NC(=O)Nc3ccc(F)cc3)cccc2C1=O	inactive
Cc1noc(C)c1S(=O)(=O)Nc1ccc2c(c1)C(=O)N([C@@H](C)CO)C[C@H](C)[C@@H](CN(C)Cc1ccccc1)OCCCC[C@@H](C)O2	inactive
COc1ccc(CN(C)C[C@@H]2OCCCC[C@@H](C)Oc3ccc(NC(=O)Nc4ccc(C(F)(F)F)cc4)cc3C(=O)N([C@@H](C)CO)C[C@H]2C)cc1	active

SMILES	cytotoxicity call
C[C@H](CO)N1C[C@H](C)[C@H](CN(C)Cc2ccc(Oc3ccccc3)cc2)Oc2ccc(NC(=O)Nc3ccc(F)cc3)cc2C1=O	active
C[C@H](CO)N1C[C@H](C)[C@H](CN(C)Cc2ccc(C(=O)O)cc2)OCCCC[C@H](C)Oc2ccc(NS(=O)(=O)c3ccc(Cl)cc3)cc2C1=O	inactive
C[C@@H]1CN([C@H](C)CO)C(=O)Cc2cc(NC(=O)c3ccncc3)ccc2O[C@@H]1CN(C)Cc1ccncc1	inactive
NC(=S)CS(=O)(=O)c1ccccn1	inactive
COCC#Cc1ccc2c(c1)O[C@@H](CN(C)S(=O)(=O)c1ccc(F)cc1)[C@H](C)CN([C@@H](C)CO)S2(=O)=O	inactive
C=C1c2cccc(O)c2C(=O)[C@@H]2C(=O)[C@]3(O)C(=O)[C@@H](C(N)=O)C(=O)[C@@H](N(C)C)[C@@H]3[C@@H](O)[C@H]12	inactive
C[C@H]1CN([C@@H](C)CO)C(=O)c2ccccc2-c2ccccc2CO[C@H]1CN(C)Cc1ccc(-c2ccccc2)cc1	inactive
C[C@@H]1CN([C@@H](C)CO)C(=O)Cc2cc(NS(=O)(=O)c3ccc(F)cc3)ccc2O[C@@H]1CN(C)Cc1ccc(Oc2ccccc2)cc1	active
Cc1ccc(S(=O)(=O)Nc2ccc3c(c2)C(=O)N([C@@H](C)CO)C[C@@H](C)[C@@H](CN(C)S(=O)(=O)c2ccc(F)cc2)O3)cc1	inactive
CCCNC(=O)N[C@H]1C=C[C@H](CC(=O)N2CCN(C)CC2)O[C@H]1CO	inactive
CN1CCN(C(=O)C[C@H]2CC[C@@H]3[C@H](COc4ccc(NC(=O)c5ccc(F)c(F)c5)cc4C(=O)N3C)O2)CC1	inactive
C[C@@H]1CCCCO[C@H](CN(C)S(=O)(=O)c2ccc(Cl)cc2)[C@@H](C)CN([C@H](C)CO)C(=O)c2cc(NC(=O)NC3CCCCC3)ccc2O1	inactive
C[C@@H]1CN([C@H](C)CO)C(=O)c2cc(NC(=O)Nc3ccc(C(F)(F)F)cc3)ccc2O[C@H]1CN(C)Cc1ccc(Oc2ccccc2)cc1	inactive
Cc1ccc(S(=O)(=O)Nc2ccc3c(c2)C(=O)N([C@H](C)CO)C[C@H](C)[C@@H](CN(C)C(=O)Nc2cccc4ccccc24)OCCCC[C@@H](C)O3)cc1	inactive
CCCCCCOc1cccc(N)c1	inactive
COc1ccc(CN(C)C[C@H]2OCCCC[C@H](C)Oc3ccc(NC(=O)C4CCCCC4)cc3C(=O)N([C@@H](C)CO)C[C@H]2C)cc1	inactive
C[C@@H]1CCCCO[C@@H](CN(C)C(=O)CCC(F)(F)F)[C@@H](C)CN([C@@H](C)CO)C(=O)c2cc(NS(=O)(=O)c3ccc(F)cc3)ccc2O1	inactive
C[C@H]1CN([C@@H](C)CO)C(=O)c2cc(NC(=O)Nc3ccc(C(F)(F)F)cc3)ccc2O[C@@H]1CN(C)Cc1ccncc1	active
CN1C(=O)c2cc(NS(=O)(=O)c3cccc(F)c3)ccc2OC[C@H]2O[C@H](CC(=O)NCCN3CCCCC3)CC[C@H]21	inactive
C[C@H](CO)N1C[C@H](C)[C@@H](CN(C)S(=O)(=O)c2ccc(F)cc2)Oc2ccc(NC(=O)Cn3cnnn3)cc2C1=O	inactive
C[C@@H]1CN([C@@H](C)CO)C(=O)c2cccc(NC(=O)Nc3ccc(C(F)(F)F)cc3)c2O[C@@H]1CN(C)C(=O)Nc1cccc2ccccc12	active
